Sampled rows, rich in hits. Any-hit rate of the full collection: about 7.5%.
FLuc counter = inhibits or activates purified firefly luciferase, miR-21 counter-screen; P08659; purified FLuc, Km substrates, luminescence inhibition; Potency, µM (series often up to 57.5 µM), without a hit: at the highest dose activity change, negative = inhibition, hits mostly inhibitors; hit rate 6.9% among 360,000;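 also: plate controls were vehicle for no effect and reference inhibitor for full effect; nearly all actives have a fitted effect of over 55% in size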
Target sequence (P08659 whole entry, looked up): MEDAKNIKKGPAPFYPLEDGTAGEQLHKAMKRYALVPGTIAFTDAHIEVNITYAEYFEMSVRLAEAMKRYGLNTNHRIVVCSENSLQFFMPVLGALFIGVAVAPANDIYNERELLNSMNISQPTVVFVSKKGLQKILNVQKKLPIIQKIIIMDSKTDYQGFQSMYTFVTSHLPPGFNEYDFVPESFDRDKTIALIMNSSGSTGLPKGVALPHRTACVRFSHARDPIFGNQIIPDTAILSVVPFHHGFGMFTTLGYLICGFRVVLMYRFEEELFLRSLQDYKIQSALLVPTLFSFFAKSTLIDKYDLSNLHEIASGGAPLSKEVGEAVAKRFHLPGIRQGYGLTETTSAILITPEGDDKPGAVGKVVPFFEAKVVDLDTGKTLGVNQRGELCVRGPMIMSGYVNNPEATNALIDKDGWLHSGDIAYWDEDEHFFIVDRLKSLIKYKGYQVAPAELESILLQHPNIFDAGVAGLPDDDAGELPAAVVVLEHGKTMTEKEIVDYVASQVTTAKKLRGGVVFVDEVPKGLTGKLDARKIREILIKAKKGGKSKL
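Biochemical qHTS of compounds, final roughly 60 µM downward over six points, against 10 nM purified firefly luciferase using Km concentrations of substrates (10 uM D-luciferin, 10 uM ATP) in Tris acetate pH 7.5 buffer; luminescence output.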
Rab9 promoter act = activates the Rab9 promoter; Huh7 Rab9 promoter-luciferase reporter, luminescence, 24 h; Potency, µM (top dose mostly 9.22 µM), for the others: top-dose activation, negative = inhibition, hits mostly activators; hit rate 2.8% among 320,000; also: % of control where 0% means no effect; nearly all actives have a fitted effect of over 60% in size
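Cell-based reporter: Huh7 stable for Rab9 promoter-driven luciferase, plated in reduced-serum medium with 10% FBS at 1500 cells/well, compound-treated 24 h at 37 °C, luminescence read after 10 min reagent.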
KinaseGlo FLuc = blocks Kinase-Glo luciferase, a counter-screen artifact; Q27757; Kinase-Glo luciferase, ATP luminescence, 8 min; Potency, µM (highest dose often 38.3 µM), for inactives: at the top dose activity change, negative = inhibition, most hits filed as inhibitors; hit rate 0.28% among 200,000; AID 1379; also: % is scaled to controls: 0 for no effect and ±100 for the full control effect; nearly all actives have a fitted effect of over 60% in size
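Light output from Kinase-Glo luciferase with luciferin and 10 uM ATP in 50 mM imidazole pH 7.2, KCl, MgCl2, Tween 20, BSA; compound pin-delivered, 8-min ambient incubation, then luminescence read.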
NPC1 prom act = NPC1 promoter activation; Potency, µM (series often up to 9.22 µM), for the others: at the top dose activation, hits mostly activators; Huh7 NPC1 promoter luciferase reporter, 24 h; hit rate 2.4% among 320,000; also: % of control where 0% means no effect; nearly all actives have a fitted effect of over 60% in size
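Compounds in DMSO were transferred onto Huh7 NPC1-luciferase reporter cells pre-incubated 2 h; after 24 h at 37 °C, Amplite reagent was dispensed and luminescence recorded 10 min later.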
SMN2 splice enh = enhancers of SMN2 splice variant expression; HEK293 SMN2-luciferase splicing reporter, luminescence, 30-36 h; hit rate 2.8% among 210,000; Potency, µM (titrated, usually from 46.1 µM), for inactives: at the highest dose activity change, positive = activation, hits mostly activators; also: % of control where 0% means no effect; nearly all actives have a fitted effect of over 55% in size
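qHTS luciferase splicing reporter: luminescence rises when SMN2 exon 7 is included in transfected HEK293 cells. Compound exposure lasted 30-36 h at 37C, with 4.5 mM final sodium butyrate as control, followed by a ONE-Glo read.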
ELG1 genotox = inducers of genotoxicity in HEK293T ELG1-luciferase cells; Potency, µM (titrated, usually from 46 µM), inactives show at the top dose activity change, positive = activation, most hits filed as activators; AID 504466; HEK293T ELG1-luciferase reporter, luminescence, 16 h; hit rate 1.3% among 330,000; also: % of control where 0% means no effect; nearly all actives have a fitted effect of over 60% in size
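Cells (2,000/well) expressing the ELG1-luciferase fusion are dosed by pin tool and kept 16 hr at 37 °C, 5% CO2. Signal comes from ONE-Glo luciferase reagent after 30 min at room temperature.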
An asterisk follows results filed as active; u = inconclusive; x = not tested or not shown. Calls follow the shape of the dose curve; as a rule, active = well fitted curve in the direction sought with a large enough effect; inconclusive = small, poorly fitted or top-dose-only effect, or another doubt; inactive = no such curve, though single readings can be large; an effect the other way counts as inactive or inconclusive. Potency is read from the fitted curve at half-maximal effect.

SMILES	FLuc counter	Rab9 promoter act	KinaseGlo FLuc	NPC1 prom act	SMN2 splice enh	ELG1 genotox
COc1ccc2c(/C=N/Nc3ccc(C(=O)O)cc3)c[nH]c2c1	1.3µM*	1.4µM*	x	0.79µM*	x	u
COc1ccc(O)c(/C=C(\C#N)C(=O)Nc2cccnc2)c1	4.8µM*	21%	-4%	8%	5%	u
O=C(/C=C/c1ccccc1)N/C(=C/c1ccccc1)C(=O)Nc1cccc(C(=O)O)c1	24µM*	5%	1%	-1%	-9%	0%
COc1ccc(Nc2cc(Nc3ccc(OC)cc3)ncn2)cc1	2%	2%	x	-2%	x	0%
CCc1nnc2c(NCc3ccccc3OC)nc3ccccc3n12	0%	x	x	x	x	x
O=C(Nc1nnc(SCC(=O)N2CCCc3ccccc32)s1)c1ccccc1	1.5µM*	u	0%	u	11µM*	12%
Cc1ccccc1NC(=O)c1c(C)oc2ccc(O)c(CN3CCC(C)CC3)c12	2%	x	x	x	-3%	x
CCc1cccc(CC)c1NS(=O)(=O)c1ccc2c(c1)CCN2C(=O)C1CC1	-1%	x	x	x	-4%	x
O=C(NNC(=O)c1ccccc1F)c1ccc(-c2ccc(Cl)cc2)o1	u	-1%	x	-1%	x	1%
COc1ccc(NC(=O)c2ccc3c(c2)C(=O)N(CC2CCCO2)C3=O)cc1O (stereo not drawn)	u	-6%	x	1%	x	2%
Cc1ccc(CNC(=O)CCCN2C(=O)CCn3nc(-c4cccn4C)cc32)cc1	-5%	x	x	x	x	x
COc1ccc(/C=C(\C#N)C(=O)Nc2cccnc2)cc1	u	1%	0%	-3%	2%	1%
COc1cccc([C@H]2Nc3ccc(S(=O)(=O)Nc4cc(C)ccc4C)cc3[C@H]3C=CC[C@H]32)c1	-14%	x	x	x	0%	x
CC(=O)Nc1nnc(COc2ccc(Cl)cc2)s1	15µM*	3.5µM*	4%	3.2µM*	11µM*	15µM*
CCNC(=O)CC1SC(=Nc2cccc3ccccc23)N(C)C1=O (stereo not drawn)	0%	1%	2%	-7%	10%	3%
CC1=NN(C(N)=S)C(=O)C1N=Nc1cccc2ccccc12 (stereo not drawn)	17µM*	u	-3%	u	u	u
C=CCn1c2ccccc2n2nc(C)c(=O)nc12	0%	1%	2%	-6%	6%	1%
Cc1cc(-c2nc(-c3ccc(C(C)(C)C)cc3)no2)no1	3µM*	0.56µM*	x	1µM*	x	u
CCc1ccc(NC(=O)C2CCC(CNS(=O)(=O)c3cccs3)CC2)cc1 (stereo not drawn)	-6%	x	x	x	-9%	x
Cn1nnnc1SCC(=O)c1ccc2c(c1)OCCO2	u	u	-10%	23%	x	9%
CCC1CN2CCC1CC2[C@@H](NC(=S)Nc1cc(C(F)(F)F)cc(C(F)(F)F)c1)c1cccc2ccc(OC)cc12 (stereo partly drawn)	x	x	-1%	x	-4%	x
O=C(CS(=O)(=O)c1ccccc1)c1cc2cc(F)ccc2oc1=O	1.9µM*	-1%	x	12%	x	3%
Cc1ccc(N(C)C)cc1	x	x	x	x	-8%	x
CCC1CN(C(=O)N2CCC(C(=O)NCc3ccccc3F)CC2)c2ccccc2O1 (stereo not drawn)	0%	x	x	x	x	x
O=C(NCC1CCCO1)c1cc(-c2ccc(Cl)cc2Cl)on1 (stereo not drawn)	3.4µM*	2.8µM*	-6%	3.5µM*	25µM*	u
O=C(Cn1cc(S(=O)(=O)Cc2cccc(Cl)c2)c2ccccc21)NCCc1ccccc1	-1%	x	x	x	x	x
Cc1cc(C)c2cc(C(=O)Nc3ccc4c(c3)OCO4)[nH]c2c1	u	12%	x	2%	x	0%
CCOc1ccc(Nc2nc3cc(Cl)c(Cl)cc3nc2-n2nc(C)cc2C)cc1	0%	x	x	x	-5%	x
CCOC(=O)c1ccc2c(c1)NCc1cccc(OC)c1O2	5.4µM*	2.8µM*	x	2.5µM*	x	u
